# Source: PubChem BioAssay (NCI)
# Compounds without any hit were thinned out: in the full panel of roughly 83,000, 20% have a hit.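 Activity criterion: percent growth below 10, measured after cells in 96-well plates were exposed to a single compound concentration for 48 hours.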 Unmarked numbers belong to inactive results. Calls of active or inactive are those of the source.
# Assays:
# Experiment in all cases: NCI-60 one-dose screen, 48 h (100 = growth as untreated, 0 = no growth, -100 = all killed)
# Conditions in all cases: 10 µM
# K-562 leukemia = test system: K-562 leukemia
# MALME-3M melanoma = test system: MALME-3M melanoma
# MDA-MB-231 breast = test system: MDA-MB-231 breast
# RXF 393 renal = test system: RXF 393 renal
# SF-268 CNS = test system: SF-268 CNS
# SF-295 CNS = test system: SF-295 CNS
# SF-539 CNS = test system: SF-539 CNS
# UACC-257 melanoma = test system: UACC-257 melanoma
# M14 melanoma = test system: M14 melanoma
# HCT-15 colon = test system: HCT-15 colon
# SNB-75 CNS = test system: SNB-75 CNS
# SNB-19 CNS = test system: SNB-19 CNS
# U251 CNS = test system: U251 CNS
# PC-3 prostate = test system: PC-3 prostate
# SK-MEL-5 melanoma = test system: SK-MEL-5 melanoma
# UACC-62 melanoma = test system: UACC-62 melanoma
# LOX IMVI melanoma = test system: LOX IMVI melanoma
# SK-MEL-28 melanoma = test system: SK-MEL-28 melanoma
# HT29 colon = test system: HT29 colon
# SK-MEL-2 melanoma = test system: SK-MEL-2 melanoma
Compound,growth (K-562 leukemia),growth (MALME-3M melanoma),growth (MDA-MB-231 breast),growth (RXF 393 renal),growth (SF-268 CNS),growth (SF-295 CNS),growth (SF-539 CNS),growth (UACC-257 melanoma),growth (M14 melanoma),growth (HCT-15 colon),growth (SNB-75 CNS),growth (SNB-19 CNS),growth (U251 CNS),growth (PC-3 prostate),growth (SK-MEL-5 melanoma),growth (UACC-62 melanoma),growth (LOX IMVI melanoma),growth (SK-MEL-28 melanoma),growth (HT29 colon),growth (SK-MEL-2 melanoma)
Nc1c(C(=O)Nc2ccccc2)sc2nc3c(cc12)CCCC3,13.6%,52%,56%,-24.3% (active),54.7%,5.09% (active),-3.86% (active),59.2%,22.7%,24.8%,20.6%,64%,21.7%,25.4%,31.8%,47.8%,53.3%,56%,,
N#CCCN1C/C(=C/c2ccc(Cl)cc2)C(=O)/C(=C/c2ccc(Cl)cc2)C1,3.1% (active),-52.8% (active),-18.5% (active),-94.3% (active),-38.6% (active),-22.3% (active),-50% (active),-53.4% (active),-44.1% (active),2.04% (active),11.6%,-28% (active),,-39.6% (active),-60.6% (active),-66.1% (active),-80.4% (active),-61.4% (active),-36.1% (active),19%
CC(C)N(CCNc1nc(C(Cl)(Cl)Cl)nc2cc(Cl)ccc12)C(C)C,-53.9% (active),-28% (active),-66.4% (active),-19% (active),0.341% (active),-64.9% (active),-33.7% (active),-64.7% (active),-68.7% (active),-38.4% (active),8.33% (active),22.9%,,-5.1% (active),-97% (active),,-80.2% (active),-80.9% (active),-32.9% (active),-60% (active)
COc1cc(-c2cc(/C=C/C(=O)c3ccc(Cl)c(Cl)c3)[nH]n2)cc(OC)c1OC,31.9%,87%,62.3%,67.3%,104%,141%,35%,89.7%,89.8%,50.9%,75.4%,68%,43.8%,55%,84.1%,81.6%,29.6%,96.1%,,86.7%
CSCCCNC(=O)c1ccc2c(c1)/C(=C/c1[nH]c(C)cc1C)C(=O)N2,49.1%,-9.58% (active),20.9%,-31% (active),31.6%,29.2%,13.2%,48.9%,8.79% (active),22.5%,-1.79% (active),60.7%,,11.4%,30.5%,15.6%,32.5%,17.6%,31.2%,-27.6% (active)
S=c1[nH]ccn1-c1c(Cl)cccc1Cl,103%,109%,102%,106%,118%,99.1%,94.4%,-4.51% (active),98.1%,100%,102%,90.9%,,106%,106%,97.3%,99%,101%,105%,140%
Cc1ccc(NC(=O)Nc2cccnc2)cc1NC(=O)Nc1cccnc1,57.4%,102%,92.8%,82.7%,96.8%,77.9%,87.5%,10.9%,91.6%,84%,95.9%,94%,,43.4%,64.3%,75.7%,96.6%,98.8%,89.6%,83%
C#Cc1ccc(-n2c(/C=C/c3ccc4ccccc4n3)nc3ncccc3c2=O)cc1,3.17% (active),-62.9% (active),-41.2% (active),-82.5% (active),-49.5% (active),-58.3% (active),-17.6% (active),-72.9% (active),-19% (active),-18.8% (active),-59.2% (active),-0.995% (active),,-28.6% (active),-98.2% (active),-65.3% (active),-50.8% (active),-52.8% (active),-61.4% (active),-67% (active)
Cc1ccc(S(=O)(=O)OCCN(CCOS(=O)(=O)c2ccc(C)cc2)c2c[nH]c(=O)[nH]c2=O)cc1,105%,117%,109%,106%,108%,112%,96.4%,91.4%,105%,99.7%,92.2%,100%,95%,94.6%,101%,100%,104%,102%,,
COc1cc(-c2cc(/C=C/C(=O)c3ccc(F)c(F)c3)[nH]n2)cc(OC)c1OC,29.8%,72.5%,49.7%,76.9%,61.7%,10.4%,65.6%,80.8%,67.9%,46.6%,56.7%,67.8%,,11.7%,75.6%,51.4%,55.9%,73.4%,53.7%,83.1%
O=C1ON=[N+](c2ccc(Cc3ccc([N+]4=NOC(=O)C4CN4CCOCC4)cc3)cc2)C1CN1CCOCC1 (stereo not drawn),26.4%,65.6%,60.5%,72.2%,78.3%,44.1%,77.5%,75.1%,69.5%,78.6%,72.6%,86.5%,62.8%,56.5%,53.2%,53.4%,65%,74.9%,,78.6%
COc1ccc(-c2nn(-c3cccc(NC(=O)c4cccc(C(F)(F)F)c4)c3)cc2-c2ccncc2)cc1Cl,14.8%,12.6%,9.03% (active),19.4%,37.5%,-10.7% (active),-39.6% (active),25.5%,7.66% (active),26.9%,6.59% (active),,-3.25% (active),14%,23.7%,38.2%,28.6%,40.6%,8.18% (active),
CCOC(=O)c1ccc(NC(=O)Nc2ncc(Cl)cc2Cl)cc1,79.4%,111%,94%,100%,104%,96.5%,96.2%,14.7%,94.7%,102%,119%,106%,99.2%,77%,104%,87%,110%,106%,,
O=C1Nc2ccc(Cl)cc2/C1=C\c1c(-c2ccc(Cl)cc2)nc2sc(C3CC3)nn12,76.1%,42%,43.7%,21.1%,34%,41.4%,8.81% (active),63.2%,74.2%,77.6%,11.3%,74.3%,52.6%,75.6%,72%,38.4%,26%,46%,,103%
COc1cc(-c2cc(/C=C/C(=O)c3ccc(N)cc3)[nH]n2)cc(OC)c1OC,10.9%,58.3%,-2.03% (active),-23.2% (active),-9.2% (active),22.9%,-64.1% (active),29.2%,34.8%,-22.3% (active),8.6% (active),,-58.4% (active),11.1%,11.8%,,-52.3% (active),6.59% (active),2.34% (active),28.6%
CC(=O)n1c(-c2ccc(Cl)c(Cl)c2)cn(-c2ccc(Cl)cc2)c1=O,-35% (active),26.6%,33.3%,-31.2% (active),-32.7% (active),1.9% (active),-33.2% (active),57.5%,34%,59%,-0.456% (active),,26.6%,-31.2% (active),9.15% (active),18%,18.2%,7.17% (active),12.8%,80.9%
